Laboratory results reported in PubChem BioAssay AID504462 (Sanford-Burnham Center for Chemical Genomics, 2011).
Where “and” joins values, the source holds several entries; their conditions need not be identical. Identical values can stand only once. About 1,700 (0.5%) of roughly 340,000 compounds were called active. No stated cut-off is given here; in the data, active means inhibition above about 40%; inactive means the rest. The full list was thinned out, with actives kept by preference.

The compounds below were run against Cysteine protease ATG4B (Homo sapiens) (UniProt Q9Y4P1) (assay: ATG4B protease inhibitors, primary screen, biochemical, fluorescence, uHTS (AID 504462)). Settings: ATG4B cleavage of LC3-PLA2, NBD-HPC fluorescence, 1 h; at 8.33 µM; active compounds read high.
Sequence of Cysteine protease ATG4B (Homo sapiens) (Q9Y4P1 whole entry, looked up): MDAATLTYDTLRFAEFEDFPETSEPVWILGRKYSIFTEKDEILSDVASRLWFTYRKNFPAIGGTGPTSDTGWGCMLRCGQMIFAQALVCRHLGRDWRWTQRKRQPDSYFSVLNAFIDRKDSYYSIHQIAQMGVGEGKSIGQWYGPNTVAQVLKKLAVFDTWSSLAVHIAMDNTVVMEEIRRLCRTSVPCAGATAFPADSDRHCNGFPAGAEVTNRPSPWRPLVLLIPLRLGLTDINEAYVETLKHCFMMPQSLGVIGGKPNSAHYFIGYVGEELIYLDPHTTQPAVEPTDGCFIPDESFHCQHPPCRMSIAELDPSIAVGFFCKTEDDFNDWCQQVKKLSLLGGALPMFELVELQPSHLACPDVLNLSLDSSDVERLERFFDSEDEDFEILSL

inhibition, inactive:
S=C(NCc1ccco1)NCc1ccccc1Cl 13.4%
COc1cc(/C=C/C(=O)O)cc(S(=O)(=O)Nc2ccccc2SC)c1OC -3.57%
CCN=C1S/C(=C\c2cc(Br)ccc2OCC(=O)OCC)C(=O)N1CC -7.54%
O=C(N/N=C\C1CC=CCC1)c1ccc(Br)o1 (stereo not given) -3.72%
O=C(NCCS(=O)(=O)N1CCN(c2ccccc2F)CC1)c1ccc(Br)o1 -9.9%
Cn1cccc1C(=O)N1CCc2ccccc2C1 -0.25%
COc1ccc(/C=C2\N=C3CCCN3C2=O)cc1 0.67%
CCC(=O)c1cc2c(cc1NC(=O)c1cccs1)OCCO2 -18.9%
CCOCC(=O)Nc1ncc(S(=O)(=O)c2ccc([N+](=O)[O-])cc2)s1 -0.99%
CN(c1ccc(OCC(=O)NC2=NCCS2)cc1)S(=O)(=O)c1ccc(F)cc1 -9.32%
Cc1ccc(OCCOc2cccc(/C=N/NC(N)=O)c2)cc1 -2.28%
O=C(O)CCn1c(SCc2cc(=O)n3ccccc3n2)nc2ccsc2c1=O -6.86%
CS(=O)(=O)N(Cc1ccccc1Cl)c1ccc(C(=O)NCc2cccnc2)cc1 -9.46%
Cc1ccc(CNC(=O)CSc2nnc3c(n2)[nH]c2ccc(F)cc23)cc1 -1.66%
CCOC(=O)c1cnn(Cc2ccccc2Cl)c1N -5.17%
CC(C)(C)c1ccc(Oc2ccc(N)cc2)cc1 7.75%
COCCCNC(=O)C1CCN(c2ccc(N3CCOCC3)nn2)CC1 -8.6%
CCC(C)(C)n1nnnc1C(c1cccs1)N1CCN(c2nc3ccccc3s2)CC1 (stereo not given) 1.17%
COc1ccccc1C1=Nc2cccc3cccc(c23)N1 12.2%
S=C(Nc1ccccc1)Nc1ccc2ccccc2c1 -5.73%
Cc1ccc(C)c2c1cc(C)c1nnc(SCC(=O)Nc3cccc(C(=O)O)c3)n12 -4.22%
Cc1ccc(C(=O)C[n+]2cc(-c3ccccc3)n3c2CCCCC3)cc1 10.8% and 3.23%
Cn1c(=O)cc(SCC(=O)N2CCCC2)c2cc(Cl)ccc21 -13.1%
CC(=O)c1cnc(-c2ccccc2)s1 -11.9%
CC1(C)CC(=O)C=C(NCCCN2CCCC2=O)C1 2.66%
COc1ccc(C)cc1NC(=O)CSc1nnc2ccc(-c3ccccn3)nn12 -1.16%
O=C(/C=C/NNC(=O)c1cccc(Br)c1)c1ccccc1 8.45%
O=S(=O)(c1ccc(F)cc1)N1CCN(C(=S)NCc2ccco2)CC1 0.75%
Cc1nn(Cc2ccccc2Cl)c(C)c1NC(=O)Cn1nc([N+](=O)[O-])c(Cl)c1C -0.32%
COc1ccc(-c2[nH]nc3c2C(c2ccncc2)C(C#N)=C(N)O3)cc1 (stereo not given) -11%
S=C(NCc1ccc2c(c1)OCO2)NCc1ccco1 7%
COC(=O)Cc1c(-c2[nH]c3ccccc3c2CC(=O)OC)[nH]c2ccccc12 5.62%
O=C(Nc1cccc2c1CCCC2)c1ccc(F)cc1 9.34%
O=C(CSc1ncn[nH]1)Nc1nc(-c2cccc([N+](=O)[O-])c2)cs1 -6.82%
Cc1cccc(C(=O)N2CCc3c([nH]c4ccccc34)C2CC(C)C)n1 (stereo not given) -9.03%
CC(C)(C)Cc1nnc(NC(=O)c2cc(-c3ccccc3)nc3ccccc23)s1 10.4%

inhibition, active:
CCc1cccc(C)c1N1C(=O)CN(Cc2ccccc2)C1=S 88.4%
O=C(O)CCn1cc(/C=C/C(=O)c2ccc(Cl)cc2)c(-c2cccc(Br)c2)n1 53.3%
CCOC(=O)c1c(C)[nH]c2c1-c1ccccc1C(=O)C2=O 47%
Cc1ccc(CNC(=O)c2ccccc2CCc2ccccc2)cc1 46.1%
CCOc1ccc2c(c1)C(c1ccc(C)cc1)=NNC(c1ccc(C)cc1)=N2 65.9%
CCOC(=O)N/N=C/c1cn(Cc2ccccc2Cl)c2ccccc12 48%
CCOc1ccc(-n2c(SC(C)C(=O)OC)nc3c(c2=O)SCC3)cc1 (stereo not given) 46.2%
COc1ccc(/C=C2\CCc3ccccc3C2=O)c(OC)c1OC 41.9%
Fc1ccc2[nH]c3c(N4CCN(Cc5ccc6c(c5)OCO6)CC4)ncnc3c2c1 48.4%
